A selection: hits, their analogues and other compounds. The true share with any hit is near 4.1%.
LMP1 NFkB inh: reduces LMP1-driven NF-kappaB luciferase signal; LMP1-induced NF-kappaB luciferase reporter cells, luminescence; AID 504558; inhibition, % at 12.5 µM; 0.69% of 350,000 active; in the data active = inhibition above about 41%; inconclusive = no clear call, values can overlap the other calls
Peg3 prom inh: Peg3 promoter activity inhibition; HeLa PEG-Prom luciferase reporter, luminescence, overnight; inhibition, % at 20 µM; 1.7% of 360,000 active; AID 588405;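 active = inhibition of at least 50% at 20 µM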
TROY NFkB inh: TROY signaling inhibition. AID 1347056. Q293 LMP1-TROYcd NF-kB luciferase reporter, 4 h. 0.98% of 360,000 active. inhibition, % at 10 µM;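 active = compounds whose plate-normalised and pattern-corrected inhibition of the luciferase reporter signal at the single screening dose is 50% or more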
Shn3 inh set2: Schnurri-3 reporter inhibition in Clone20 osteoblasts. inhibition, % at 12.5 µM. Clone20 osteoblast Shn3 3'UTR firefly luciferase, 24 h. 0.52% of 360,000 active;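 active = mean inhibition of at least 75% with every replicate also reaching 75%; inconclusive = mean inhibition at least 75% but some replicate below; inactive = mean inhibition below 75%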
TRPM1 prom inh: MITF TRPM1 promoter inhibition in SK-MEL-5 cells | SK-MEL-5 TRPM1 promoter luciferase, 24 h | inhibition, % at 12.5 µM | 0.83% of 330,000 active | AID 488899;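 active = mean inhibition across replicates of 60% or more, whatever share of single replicates reaches that level; inconclusive = some that reach 60%, reason not given; inactive = mean inhibition across replicates below 60%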
TWEAK-Fn14 inh: inhibitors of TWEAK-Fn14 interaction signaling | TWEAK-stimulated Fn14 reporter cells, luciferase luminescence, 8 h | inhibition, % at 10 µM | 2% of 360,000 active; in the data active = inhibition above about 50%
Large screens that a line does not name were inactive.

COc1ccc(C(C#N)c2ccc(=O)[nH]n2)cc1 (configuration not stated)	LMP1 NFkB inh 52.1
CC(C)C[C@H]1CNC(=S)N1C[C@H]1CCCN1C[C@H](CC(C)C)N1C[C@H](Cc2ccc(O)cc2)N(CC2CCCCCC2)C1=S	Peg3 prom inh 86.7 (no result: LMP1 NFkB inh, TRPM1 prom inh)
CCOC(=O)C(C)Oc1nc(Oc2ccccc2)nc(N(C)C)n1 (configuration not stated)	TWEAK-Fn14 inh 50 (no result: TROY NFkB inh)
Cc1ccc(C(=O)Nc2ccccc2C(=O)O)cc1S(=O)(=O)NCc1ccccc1	none
COc1ccc(NC(=O)CSc2nc3ccsc3c(=O)n2CCC(=O)O)cc1	none (no result: TRPM1 prom inh)
CC1CN(CC(=O)NCc2ccccc2)CC(C)O1 (configuration not stated)	none
COc1cc2c(C(=O)N3CCN(C)CC3)c(C)oc2cc1Br	none
Cc1cc(C)nc(SCc2ccc(C(=O)N/N=C/c3cccc(O)c3O)cc2)n1	LMP1 NFkB inh 51.9
CC(=O)C[C@@H](O)CC(=O)[C@@H]1OC(=O)CCCCCc2ccccc21	none
Cn1cc(CN2CCN(CC(C)(C)C)C(CCO)C2)c2ccccc21 (configuration not stated)	none
N=C(N)SCc1cn(-c2ccccc2)nc1-c1ccc(Br)cc1	Peg3 prom inh 108.2, Shn3 inh set2 inconclusive
Cc1ccc(N(CC(=O)NCCSc2ccccn2)S(C)(=O)=O)cc1	none
C=CCn1c(SCc2ccc(C(=O)Nc3nccs3)cc2)nnc1-c1ccc(C)c(Cl)c1	Peg3 prom inh 51.9, TWEAK-Fn14 inh 91.6
COc1cccc2oc3cc(C#CC4(O)CCCCC4)ccc3c(=O)c12	TROY NFkB inh 77, TWEAK-Fn14 inh 73
COc1ccc(-c2c(C(F)(F)F)[nH]n3c(=O)cc(-c4ccccc4)nc23)cc1	TROY NFkB inh 51
COc1ccc(OC)c(NC(=O)c2cccc(N3C(=O)C4C5CCC(C5)C4C3=O)c2)c1 (configuration not stated)	none
O=C(N1CCC(n2nc(-c3ccccc3)oc2=O)CC1)C1(c2ccc(Cl)cc2)CC1	none
O=C(COC(=O)c1cc(=O)c2ccccc2o1)Nc1ccc2ccccc2c1	none
CN(Cc1ccncn1)C(=O)C1CCC(=O)N(Cc2cccc(C(F)(F)F)c2)C1 (configuration not stated)	none
COc1cccc(/C=N/NC(=O)c2nc(-c3ccccc3)cc(-c3ccccc3)n2)c1O	Shn3 inh set2 inconclusive, TWEAK-Fn14 inh 51.0
N/C(=N\OC(=O)c1ccccc1Cl)c1cccc([N+](=O)[O-])c1	none
O=S(=O)(c1ccc(N=C2NN=C(c3cc(F)ccc3F)CS2)cc1)N1CCOCC1	TWEAK-Fn14 inh 81
O=C(/C=C/c1ccc(Cl)c([N+](=O)[O-])c1)Nc1ccc(NC(=O)c2ccco2)cc1	Peg3 prom inh 61
CCOC(=O)Cc1csc(NC(=O)c2cc3c(s2)CCCC3)n1	none
C=C(C(=O)c1ccccc1)C(C(=C)C(=O)c1ccccc1)c1ccc(OC)cc1	Peg3 prom inh 105, Shn3 inh set2 97, TRPM1 prom inh 82, TWEAK-Fn14 inh 93
O=C(O)CC(CCc1ccccc1)OC1OC(CO)C(O)C(O)C1O (configuration not stated)	TWEAK-Fn14 inh 59.2
O=C(Nc1nc(-c2ccccn2)cs1)C1CC(=O)N(c2ccc3c(c2)OCCO3)C1 (configuration not stated)	TWEAK-Fn14 inh 70
N#C/C(=C/c1ccc(CNS(=O)(=O)c2ccccc2)o1)C(N)=O	TWEAK-Fn14 inh 69
Cc1cc(C)c(Cc2c(C)nc3c(C(=O)NCc4ccco4)cnn3c2C)c(C)c1	TROY NFkB inh 87.9, TWEAK-Fn14 inh 72.5
Cc1nn(-c2nc3ccccc3s2)c(C)c1Oc1ccccc1O	TROY NFkB inh 62.3
CCN(CC)c1ccc(N=Cc2ccc(N(CC)CC)cc2O)cc1	none
CC(C)C1CC(CCNCc2ccc(N(C)C)cc2)(c2ccccc2)CCO1 (configuration not stated)	Peg3 prom inh 58.9, TRPM1 prom inh 72.6
CCn1cc(/C=C(\NC(=O)c2cc(OC)c(OC)c(OC)c2)C(=O)N2CCOCC2)c2ccccc21	none (no result: TRPM1 prom inh)
CCN(CC)C(=O)C1CCCN(C(=O)c2ccc3nc(-c4cccc(OC)c4)oc3c2)C1 (configuration not stated)	none (no result: TRPM1 prom inh)
CCc1nc(Nc2ccc(OC)c(OC)c2)c2nnn(Cc3ccccc3Cl)c2n1	TRPM1 prom inh 71.2, TWEAK-Fn14 inh 52.2
N#CC1(NC(=O)Cn2ncc(Cl)c(Cl)c2=O)CCCCC1	Peg3 prom inh 93.5, TROY NFkB inh 55.3, TWEAK-Fn14 inh 77.7
COc1ccc(-n2c(Cc3cccn3C)nnc2SCC(=O)Nc2ccc(C)c(Cl)c2)cc1	TWEAK-Fn14 inh 52
COc1ccc(-c2csc3ncnc(N4CCN(S(=O)(=O)c5cccc(C(F)(F)F)c5)CC4)c23)cc1	none
Cc1ccc(NC(=O)c2cc(C)n(-c3cccc(C)c3)c2C)cc1	none
O=[N+]([O-])c1ccc(NN=Cc2cccc([N+](=O)[O-])c2)cc1	none
O=[N+]([O-])C1C(c2ccccc2)C12c1ccccc1-c1ccccc12 (configuration not stated)	Peg3 prom inh 53.3, TWEAK-Fn14 inh 57.1 (no result: TRPM1 prom inh)
c1ccc2c(c1)nc(Nc1ccc(N3CCCCC3)cc1)c1nncn12	TWEAK-Fn14 inh 51
O=C1C=CC(=C(c2ccc(O)cc2)c2ccc(O)cc2)C=C1	Peg3 prom inh 85.2, TRPM1 prom inh 83.5
CN(C)CCCN(C(=O)COc1ccccc1)c1nc2ccc(F)cc2s1	none
Cc1ccc(/C=N/Nc2nc(C(C)(C)C)cs2)o1	none
Cc1cccc(COC(=O)CCCNC(=O)c2ccc(Cl)cc2)c1	none
COc1ccccc1CNC(=O)C(=O)NCCC1CCCCN1S(=O)(=O)c1ccccc1 (configuration not stated)	none
O=C(COC(=O)/C(=C/c1cccs1)c1cccs1)NC(c1ccccc1)c1ccccc1	TRPM1 prom inh 71
CC(C)c1ccc(/C=N/NC(=O)c2ccc(-n3cnnn3)cc2)cc1	TWEAK-Fn14 inh 64.8
CC1CCc2c(sc(NC(=O)CSc3ncn[nH]3)c2C#N)C1 (configuration not stated)	TRPM1 prom inh 62, TWEAK-Fn14 inh 72
Cc1ccc(Cn2ncc3c(N4CCN(Cc5ccc(Cl)cc5)CC4)ncnc32)cc1	TWEAK-Fn14 inh 56
COc1ccccc1C(=O)NC(=O)COC(=O)Cc1ccccc1[N+](=O)[O-]	none
COc1cc(OC)cc(C(=O)NCC2CCCN(Cc3ccc(SC)cc3)C2)c1 (configuration not stated)	none
COc1cccc(C(=O)O/N=C(\N)c2ccccn2)c1OC	LMP1 NFkB inh 52, TWEAK-Fn14 inh 81
COc1ccc(C(=O)N/C(=C\c2cn(C)c3ccccc23)C(=O)NCCCN2CCOCC2)cc1	none
CCOc1cc(CNCCCN2CCOCC2)cc(Br)c1OCC(=O)Nc1cccc(C(F)(F)F)c1	Peg3 prom inh 68.1, TRPM1 prom inh 74.4
O=C(Nc1cccc(N2C(=O)C=CC2=O)c1)c1cccs1	Peg3 prom inh 92, TRPM1 prom inh 73
O=C(c1ccc2c(c1)C(=O)N(CCCO)C2=O)c1ccc2c(c1)C(=O)N(CCCO)C2=O	none
O=C(N/N=C/c1ccc2ncccc2c1)c1ccco1	LMP1 NFkB inh 47.7, TROY NFkB inh 50.9, TWEAK-Fn14 inh 69.8

Compound activity: PubChem BioAssay, several laboratories
